Screens as filed in PubChem BioAssay.
Avidin fluor: green autofluorescence of compounds with avidin beads – biophysical, 488/530 nm, flow cytometry, artefact control, profiling panel | compound fluorescence 488/530 nm; active compounds read high | fluorescence (KMESF) at 10 µM | 0.38% of 220,000 active | AID 1775, 2009; in the data active = fluorescence above about 47
RGS8-Gao reg: RGS8-Galphao binding modulators, primary screen, biochemical, multiplexed bead flow cytometry; Guanine nucleotide-binding protein G(o) subunit alpha (Homo sapiens), P09471; 0.34% of 220,000 active; response (percent of control binding), % at 10 µM; actives lie on both sides; in the data active = response below about 60% or above about 140%; inactive = in between;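 note: Galphao activated as the GDP aluminium fluoride complex binding bead-coupled RGS8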
RGS7-Gao reg: RGS7-Galphao binding modulators, primary screen, biochemical, multiplexed bead flow cytometry | Guanine nucleotide-binding protein G(o) subunit alpha (Homo sapiens), P09471 | actives lie on both sides | binding response (% of control), % at 10 µM | 0.35% of 220,000 active | AID 1439, 2008; in the data active = binding response below about 49% or above about 150%; inconclusive = no clear call, values can overlap the other calls; inactive = in between;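 note: fluorescent Galphao held in activated GDP-AlF4 state binding bead-coupled RGS7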
GSH fluor: compound fluorescence on glutathione beads, profiling panel, artefact control, biophysical, 488/530 nm, flow cytometry; 0.25% of 190,000 active; GSH beads flow cytometry, compound fluorescence 488/530 nm; active compounds read high; fluorescence (KMESF) at 10 µM; in the data active = fluorescence above about 89;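 note: glutathione beads carrying GST-tagged Bcl family fusion proteins plus one bare bead set; values are compound well signal with DMSO vehicle wells as background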
RGS16-Gao: modulators of RGS16 binding to Galphao, primary screen, biochemical, human proteins, multiplexed bead flow cytometry; bead-based flow cytometry RGS16-Galphao binding, fluorescence; actives lie on both sides; binding response (% of control), % at 10 µM; 0.38% of 220,000 active; AID 1441, 2008; call rule not given here;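 note: Galphao activated by GDP with aluminum fluoride before binding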
Target sequence (O15492 whole entry, looked up): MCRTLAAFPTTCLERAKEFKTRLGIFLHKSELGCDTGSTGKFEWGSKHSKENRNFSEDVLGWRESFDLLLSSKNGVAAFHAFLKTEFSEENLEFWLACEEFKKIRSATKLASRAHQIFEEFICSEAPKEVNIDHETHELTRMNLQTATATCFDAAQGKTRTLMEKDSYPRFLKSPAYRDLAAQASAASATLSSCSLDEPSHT
Target sequence (P09471 whole entry, looked up): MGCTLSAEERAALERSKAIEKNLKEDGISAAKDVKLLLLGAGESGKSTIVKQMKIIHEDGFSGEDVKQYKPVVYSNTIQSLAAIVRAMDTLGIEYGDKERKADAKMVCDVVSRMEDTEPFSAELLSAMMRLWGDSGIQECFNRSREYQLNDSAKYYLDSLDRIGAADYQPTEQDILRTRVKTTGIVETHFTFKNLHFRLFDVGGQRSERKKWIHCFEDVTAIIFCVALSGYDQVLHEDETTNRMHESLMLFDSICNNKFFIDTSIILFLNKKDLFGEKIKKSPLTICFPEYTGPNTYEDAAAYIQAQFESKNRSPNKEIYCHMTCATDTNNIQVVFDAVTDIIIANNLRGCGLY
RGS4-Gao reg: modulators of RGS4 binding to Galphao, primary screen, biochemical, multiplexed bead flow cytometry; Guanine nucleotide-binding protein G(o) subunit alpha (Homo sapiens), P09471; actives lie on both sides; binding response (% of control), % at 10 µM; 0.33% of 220,000 active; in the data active = binding response below about 49% or above about 150%; inactive = in between;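 note: fluorescent Galphao activated with aluminum fluoride binding bead-coupled RGS4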
An asterisk follows results filed as active; [ ] = dose if it differs, or a comment. Sampled rows, rich in hits. Any-hit rate of the full collection: about 1.2%.

How did Cc1ccc(OCCCCn2c(CO)nc3ccccc32)cc1 do in these assays?
Avidin fluor: 12; RGS8-Gao reg: 101; RGS7-Gao reg: 101; GSH fluor: 10; RGS16-Gao: 103; RGS4-Gao reg: 100

How did CS/C(N)=N/S(=O)(=O)c1ccc(NC(C)=O)cc1 do in these assays?
Avidin fluor: 75*; RGS8-Gao reg: 84; RGS7-Gao reg: inconclusive; RGS16-Gao: 87; RGS4-Gao reg: 114

What do the screens show for `C/C(=N\NC(=O)CSCc1ccc(Cl)cc1)c1ccc2c(c1)OCCO2`?
Avidin fluor: 3; RGS8-Gao reg: 99; RGS7-Gao reg: 101; GSH fluor: 22; RGS16-Gao: 103; RGS4-Gao reg: 104

What do the screens show for `Cc1cc2nc(-c3ccc(SCC(=O)Nc4ccc5c(c4)OCCO5)nc3)[nH]c2cc1C`?
Avidin fluor: 53*; RGS8-Gao reg: 101; RGS7-Gao reg: 109; GSH fluor: 11; RGS16-Gao: 101; RGS4-Gao reg: 101

How did CC1(c2ccccc2)NC(=O)N(CCOc2ccccc2)C1=O (configuration not stated) do in these assays?
Avidin fluor: 7; RGS8-Gao reg: 100; RGS7-Gao reg: 102; GSH fluor: 263*; RGS16-Gao: 104; RGS4-Gao reg: 103

How did O=C(NCCc1c[nH]c2ccccc12)c1ccc(-n2cnnn2)cc1 do in these assays?
Avidin fluor: 67*; RGS8-Gao reg: 106; RGS7-Gao reg: 133; GSH fluor: 26; RGS16-Gao: 169; RGS4-Gao reg: 147

What do the screens show for `Cc1ccc(-c2nn(C)c(=O)c3ccccc23)cc1CNC(=O)NC1CCCCC1`?
Avidin fluor: 7; RGS8-Gao reg: 104; RGS7-Gao reg: inconclusive; RGS16-Gao: 105; RGS4-Gao reg: 104

What do the screens show for `CCOC(=O)C1=C(C)NC(=S)NC1c1ccsc1` (configuration not stated)?
Avidin fluor: 9; RGS8-Gao reg: 102; RGS7-Gao reg: 102; GSH fluor: 8; RGS16-Gao: 99; RGS4-Gao reg: 99

How did Cc1cccc(C)c1NC(=O)CN1C(=O)NC(C)(CCc2ccccc2)C1=O (configuration not stated) do in these assays?
Avidin fluor: 10; RGS8-Gao reg: 103; RGS7-Gao reg: 107; GSH fluor: 15; RGS16-Gao: 102; RGS4-Gao reg: 100

What do the screens show for `O=c1c(Cc2ccccc2)c(O)ccn1C1CCCCCCC1`?
Avidin fluor: 8; RGS8-Gao reg: 103; RGS7-Gao reg: inconclusive; GSH fluor: 15; RGS16-Gao: 101; RGS4-Gao reg: 100

How did O=C(C1CC1)N1CCc2sccc2C1c1ccc(Cl)cc1 (configuration not stated) do in these assays?
Avidin fluor: 3; RGS8-Gao reg: 99; RGS7-Gao reg: inconclusive; RGS16-Gao: 99; RGS4-Gao reg: 97

How did CC(=O)Nc1cccc(NC(=O)CSc2nnnn2-c2ccc3c(c2)OCO3)c1 do in these assays?
Avidin fluor: 12; RGS8-Gao reg: 99; RGS7-Gao reg: inconclusive; RGS16-Gao: 98; RGS4-Gao reg: 101

Results for COc1ccc2c(CC(=O)OCC(=O)c3ccccc3OC)coc2c1 ?
Avidin fluor: 9; RGS8-Gao reg: 102; RGS7-Gao reg: 99; GSH fluor: 12; RGS16-Gao: 99; RGS4-Gao reg: 99

How did O=C(OCC(=O)N1CCN(C(=O)c2ccco2)CC1)C1=COCCO1 do in these assays?
Avidin fluor: 82*; RGS8-Gao reg: 91; RGS7-Gao reg: 138; GSH fluor: 31; RGS16-Gao: 90; RGS4-Gao reg: 94

Results for O=C(OCc1ccc(Cl)c(Cl)c1)c1cnccn1 ?
Avidin fluor: 9; RGS8-Gao reg: 100; RGS7-Gao reg: 104; GSH fluor: 270*; RGS16-Gao: 106; RGS4-Gao reg: 103

Results for Nc1nc(COc2ccccc2C=O)nc(Nc2ccccc2)n1 ?
Avidin fluor: 8; RGS8-Gao reg: 100; RGS7-Gao reg: inconclusive; RGS16-Gao: 96; RGS4-Gao reg: 101

How did COc1ccccc1NCCC(=O)OCC(=O)NCc1ccco1 do in these assays?
Avidin fluor: 5; RGS8-Gao reg: 103; RGS7-Gao reg: 90; GSH fluor: 9; RGS16-Gao: 107; RGS4-Gao reg: 96

What do the screens show for `Cn1c(SCCCC(=O)c2ccc(F)cc2)nnc1-c1ccncc1`?
Avidin fluor: 9; RGS8-Gao reg: 100; RGS7-Gao reg: 102; GSH fluor: 16; RGS16-Gao: 105; RGS4-Gao reg: 100

How did O=C(Nc1ccc(Cl)c(C(F)(F)F)c1)N1CCCC(O)C1 (configuration not stated) do in these assays?
Avidin fluor: 66*; RGS8-Gao reg: 96; RGS7-Gao reg: 112; GSH fluor: 14; RGS16-Gao: 101; RGS4-Gao reg: 94
